# Rows were chosen to be rich in hits. Some 2.5% of all compounds tested hit in one or more screens of this group.
# Jurkat NFkB inh = lowers PMA/ionomycin-induced NF-kB signal in Jurkat cells | PMA/ionomycin-induced NF-kB luciferase reporter, luminescence | inhibition, % at 4 µM | 330,000 tested, 0.53% active | AID 435003; in the data active = inhibition above about 50%
# TMEM16A inh = mouse TMEM16A channel inhibition, primary screen; 310,000 tested, 1.2% active; AID 588511; Q8BHY3; normalized B-score (activity score, 25-100; higher = stronger inhibition) at 10 µM; HEK293 TMEM16A/YFP iodide influx fluorescence, ionomycin;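 active = ratio plate-corrected score three or more library SD toward inhibition, starting fluorescence score within five deviations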;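 note: score derived from kinetic fluorescence span divided by baseline fluorescence per well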
# 697 NFkB inh = lowers PMA/ionomycin-induced NF-kB signal in 697 B cells | 697 B-cell NF-kB luciferase reporter, 16 h | inhibition, % at 4 µM | 330,000 tested, 0.33% active; in the data active = inhibition above about 35%
# KLF5 inh = inhibitors of KLF5 expression | DLD-1 KLF5 promoter-luciferase reporter, luminescence | inhibition, % at 5 µM | 290,000 tested, 0.23% active | AID 1700;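 active = inhibition above a per-plate limit of that plate's mean compound inhibition plus 3 SD, cut at about 60% in these data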;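 note: higher means less KLF5 promoter-driven luciferase light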
# ANO1 activ = activates or potentiates the mouse TMEM16A chloride channel; HEK293 TMEM16A/YFP-H148Q/I152L, iodide quench fluorescence; active compounds read low; B-score at 10 µM; 340,000 tested, 0.3% active; AID 623877;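 active = fluorescence-ratio B-score plate-corrected deviation score at least 3 library SD below zero, with starting fluorescence score within 5 deviations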;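 note: channel opened by trigger with iodide after compound preincubation; score built on the fluorescence ratio of max minus min over baseline; more negative score means more quench and so TMEM16A activation or potentiation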
# aSyn 5UTR inh = MLPCN primary screen, SNCA 5' untranslated region; alpha-synuclein 5'UTR reporter, inhibitor activity; inhibition, % (tested at 7.5 µM); 300,000 tested, 0.82% active; AID 1813; in the data active = inhibition above about 60%;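 note: H4 neuroglioblastoma cells stably carrying SNCA 5'UTR luciferase fusion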
# TMEM16A reconf = re-confirmation of mouse TMEM16A chloride channel inhibitors. inhibition, % at 10 µM. 2,300 tested, 39% active. AID 652189. HEK293 TMEM16A/YFP-H148Q, iodide quench fluorescence; ionomycin added to raise cell calcium. shares compounds with TMEM16A inh;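 active = mean duplicate percent inhibition, scaled so buffer wells are 0 and the reference blocker 100, over three buffer SD above buffer mean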
# TMEM16A Ca cntr = counter-screen for TMEM16A inhibitors: effect on calcium mobilization | shares compounds with TMEM16A inh | TMEM16A/YFP HEK293, Fluo4 calcium mobilization | calcium response (% of ionomycin), % at 10 µM | 2,300 tested, 2% active;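 active = duplicate-averaged calcium signal over 20% of the ionomycin maximum, relative to buffer baseline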;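 note: each well's signal is peak minus trough fluorescence divided by its pre-addition baseline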
# YFP-HEK293 quench = acts in parental YFP-HEK293 cells lacking TMEM16A, counter-screen; shares compounds with TMEM16A inh; iodide YFP quench, ionomycin; YFP ratio F(max-min)/F0 at 10 µM; 2,300 tested, under 10 active;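 active = yellow fluorescent protein signal ratio exceeding the buffer control mean by over 5 SD of those controls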;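 note: ratio is mean of duplicate wells from kinetic YFP trace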
# ClC-1 inh = selectivity of TMEM16A inhibitors: inhibition of rat ClC-1 chloride channel | CHO ClC-1-YFP, iodide influx fluorescence quench; iodide control reads 0, buffer control 100 | 2,300 tested, under 10 active | shares compounds with TMEM16A inh | ratio percent, % at 10 µM;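 active = duplicate-mean ratio percent above the mean of iodide-only control wells, which defines zero, plus 5 of their SD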;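 note: higher percent means stronger block of ClC-1 iodide influx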
# Target sequence (P35524 whole entry, looked up): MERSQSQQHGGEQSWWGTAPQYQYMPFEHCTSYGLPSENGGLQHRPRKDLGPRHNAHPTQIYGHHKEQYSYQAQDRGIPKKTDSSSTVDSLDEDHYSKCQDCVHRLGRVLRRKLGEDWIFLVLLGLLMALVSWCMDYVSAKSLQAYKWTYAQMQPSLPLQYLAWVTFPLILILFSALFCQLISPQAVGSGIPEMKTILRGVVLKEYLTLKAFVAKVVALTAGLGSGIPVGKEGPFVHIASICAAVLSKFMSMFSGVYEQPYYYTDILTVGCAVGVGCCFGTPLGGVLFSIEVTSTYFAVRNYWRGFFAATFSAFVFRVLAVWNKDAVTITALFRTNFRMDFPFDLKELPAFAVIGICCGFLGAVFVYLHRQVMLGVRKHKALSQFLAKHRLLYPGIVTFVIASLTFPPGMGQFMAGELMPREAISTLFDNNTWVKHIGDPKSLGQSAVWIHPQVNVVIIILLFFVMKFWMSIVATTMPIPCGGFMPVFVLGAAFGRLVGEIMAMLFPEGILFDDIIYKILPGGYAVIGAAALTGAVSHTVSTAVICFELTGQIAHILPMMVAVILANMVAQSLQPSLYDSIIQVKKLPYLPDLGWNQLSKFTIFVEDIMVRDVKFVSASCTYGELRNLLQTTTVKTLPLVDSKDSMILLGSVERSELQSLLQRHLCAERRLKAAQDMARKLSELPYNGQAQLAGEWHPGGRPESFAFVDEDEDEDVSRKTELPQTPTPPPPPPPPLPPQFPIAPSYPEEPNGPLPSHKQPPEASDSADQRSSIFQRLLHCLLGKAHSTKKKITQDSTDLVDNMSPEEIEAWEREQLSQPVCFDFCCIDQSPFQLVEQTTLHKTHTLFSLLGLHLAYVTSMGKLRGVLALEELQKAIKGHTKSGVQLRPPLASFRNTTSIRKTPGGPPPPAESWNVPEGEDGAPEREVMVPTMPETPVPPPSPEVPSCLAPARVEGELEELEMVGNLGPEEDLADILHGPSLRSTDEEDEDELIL
# A number is an active result; - = inactive; . = not tested or not shown.
SMILES,Jurkat NFkB inh,TMEM16A inh,697 NFkB inh,KLF5 inh,ANO1 activ,aSyn 5UTR inh,TMEM16A reconf,TMEM16A Ca cntr,YFP-HEK293 quench,ClC-1 inh
Cn1nc(-c2ccc(OCC(=O)N3CCN(Cc4ccccc4)CC3)cc2)c2ccccc2c1=O,-,100,-,-,-,-,20%,-,-,-
COC(=O)C1=C(c2cccc(OC)c2OC)C[C@@H]2CC[C@H]1N2C(=O)NCCO,-,-,-,.,-,-,.,.,.,.
COC(=O)C1=C(c2cccc(OC)c2OC)C[C@@H]2CC[C@H]1N2C(=O)NCCS(C)=O (some centres undefined),-,100,-,.,-,-,-,-,-,-
O=[N+]([O-])c1ccc(N2CCCCCC2)c2ncccc12,-,25,-,-,-,-,-,-,-,-
O=C(Cc1cccs1)N1CCC2(CC1)OCCO2,-,-,-,-,-,-,-,-,-,-
CN1CCc2nc3sc(C#N)c(N)c3c(-c3cccs3)c2C1,-,-,-,-,-,-,.,.,.,.
CCOC(=O)C1SC2(C(F)(F)F)CC1(O)c1c(C)cc(C)nc1O2 (centres undefined),-,25,-,-,-,-,-,-,-,-
O=C1Nc2cc(C(=O)N3CCC4(CC3)OCCO4)ccc2S/C1=C\c1ccccc1,-,-,-,-,-,-,.,.,.,.
CCC(=NCCc1ccccc1)c1c(O)n(C)c(=O)n(C)c1=O,-,25,-,-,-,-,-,-,-,-
CCNCC1(c2ccc(OC)c(OC)c2)CCCC1,-,-,-,-,-,-,.,.,.,.
